Bioassay records deposited in PubChem BioAssay by several laboratories.
The sample as a whole holds a higher share of hits than the screen did.
AMPAR-TARP mod: modulates AMPAR-stargazin complexes | O88602+P19491 | HEK293 GluA2+stargazin, membrane potential dye (FDSS), glutamate EC50; hits were called plate by plate, in both directions | 40,000 tested, 3.5% active | calls only at 30 µM | AID 1259245;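 active = any of four per-well response measures lying three or more SD from its plate-wide compound average, in either direction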
GIRK2 activator: GIRK2 channel activators by thallium flux. HEK293 GIRK2/NPY4 cells, thallium flux fluorescence. 34,000 tested, under 10 active. activation (% efficacy), % for hits at 37.5 µM. P48051. AID 1259324;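 active = primary screen hit, no activity in plain HEK293 cells, and in GIRK2-only cells above 5% efficacy rising with concentration; inactive = the rest, including fluorescent compounds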;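 also: efficacy is normalized control-subtracted fluorescence 15 s after thallium addition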
Each line names hits and unclear results; the compound was inactive in the other large screens.

COc1ccc(NC2(C#N)CCCCC2)cc1	AMPAR-TARP mod active
Cc1nnc(C2CCNCC2)s1	none
COc1cccc(/C=C2\Oc3cc(OC(=O)N(C)C)ccc3C2=O)c1	none (no result: GIRK2 activator)
NCCN1CCN(c2ccccc2F)CC1	none
O=C1CC(NC(=O)c2ccsc2)CN1 (stereo not drawn)	none (no result: AMPAR-TARP mod)
c1nc(N2CCNCC2)c2cn[nH]c2n1	AMPAR-TARP mod active
COc1ccc(OCC(=O)N2CCN(Cc3nnnn3-c3ccc(F)c(F)c3)CC2)cc1	none
Cc1cc(C)n(CCN2CCN(C(=O)Cc3ccc(S(=O)(=O)C(C)C)cc3)CC2)n1	none
COc1ccc(/C=C2\Oc3cc(OC(=O)N(C)C)ccc3C2=O)cc1OC	AMPAR-TARP mod active (no result: GIRK2 activator)
